# The supplement of paper PMC10037445
# Several values for one entry are separate records, joined by “and”; a condition that tells them apart may be missing. Identical values can stand only once. Over roughly 2,900 compounds, “NF-kB SEAP reporter activity, fold change vs agonist alone” has its median near 0.99; the highest 2% begin near 2.6. What follows is part of a selection rich in the highest values, with near analogues and random picks from the rest.
# How the values were obtained:
# [1] = test system: RAW-Dual; assay: NF-kB SEAP reporter activity, fold change vs agonist alone; higher = enhanced NF-kB activity
# How it was run: (§1)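 Cytotoxic wells were those whose IncuCyte confluency was below 70% of agonist controls in both mask sets. The cells were RAW-Dual macrophages at 50,000 cells/well in DMEM on 384-well plates, dosed with 50 nL of library stock by pin tool, stimulated with a PRR agonist 1 h later, and kept at 37 °C, 5% CO2 for 20 hours. IRF and NF-κB reporter activity, as fold change over agonist-alone wells, came from supernatant read by QuantiLuc luminescence and QuantiBlue absorbance, respectively.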
# [2] = test system: RAW-Dual; assay: NF-kB SEAP reporter activity, fold change vs agonist alone; cytotoxicity flag (confluency mask): not cytotoxic; higher = enhanced NF-kB activity
# How it was run: as §1
# [3] = test system: RAW-Dual; assay: NF-kB SEAP reporter activity, fold change vs agonist alone; cytotoxicity flag (confluency mask): cytotoxic (confluency <70% of control); higher = enhanced NF-kB activity
# How it was run: as §1
# [4] = library stock concentration (final ~1000-fold dilution): 10 mM, cytotoxicity flag (confluency mask): cytotoxic (confluency <70% of control), agonist: Imiquimod (TLR7) […]
# [5] = library stock concentration (final ~1000-fold dilution): 10 mM, cytotoxicity flag (confluency mask): cytotoxic (confluency <70% of control), agonist: MPLA (TLR4) […]
# [6] = library stock concentration (final ~1000-fold dilution): 10 mM, cytotoxicity flag (confluency mask): not cytotoxic, agonist: Imiquimod (TLR7) […]
# [7] = library stock concentration (final ~1000-fold dilution): 10 mM, cytotoxicity flag (confluency mask): not cytotoxic, agonist: MPLA (TLR4) […]
# [8] = agonist: ODN 1826 (TLR9) 0.5 ug/mL
# [9] = agonist: Pam2CSK4 (TLR2/6) 0.1 ug/mL
# [10] = agonist: Pam3CSK4 (TLR2/1) 0.1 ug/mL
smiles,measurement,setting,value
C=C(C)C1CCC2(C(=O)O)CCC3(C)C(CCC4C5(C)CCC(OC(=O)CC(C)(C)C(=O)O)C(C)(C)C5CCC43C)C12 (stereo not drawn),NF-kB SEAP reporter activity,[1]; [4],0.823
same,NF-kB SEAP reporter activity,[1]; [5],1.07
CCN(CC)Cc1ccc(C(=O)N(CCc2ccccc2OC)C2CCNC2)cc1 (stereo not drawn),NF-kB SEAP reporter activity,[1]; [6],0.518
same,NF-kB SEAP reporter activity,[1]; [7],1.28
CCN(CC)Cc1ccc(C(=O)N(CCc2ccccc2OC)C2CCNC2)cc1 (stereo not drawn) (library stock concentration (final ~1000-fold dilution): 10 mM),NF-kB SEAP reporter activity,[2]; agonist: LPS (TLR4) 0.1 ug/mL,0.9
same,NF-kB SEAP reporter activity,[2]; [8],0.312
same,NF-kB SEAP reporter activity,[2]; [9],0.883
same,NF-kB SEAP reporter activity,[2]; [10],0.613
C=C1CCC2C(C)(COC(=O)CCC(=O)O)C(OC(=O)CCC(=O)O)CCC2(C)C1/C=C/C1=CCOC1=O (stereo not drawn) (library stock concentration (final ~1000-fold dilution): 10 mM),NF-kB SEAP reporter activity,[2]; agonist: LPS (TLR4) 0.1 ug/mL,0.94
same,NF-kB SEAP reporter activity,[2]; [8],0.908
same,NF-kB SEAP reporter activity,[2]; [9],0.924
same,NF-kB SEAP reporter activity,[2]; [10],1.06
C=C1CCC2C(C)(COC(=O)CCC(=O)O)C(OC(=O)CCC(=O)O)CCC2(C)C1/C=C/C1=CCOC1=O (stereo not drawn),NF-kB SEAP reporter activity,[1]; [6],0.926
same,NF-kB SEAP reporter activity,[1]; [7],0.985
Cc1ccc(CNc2ncnc3ccc(-c4ccc(CO)o4)cc23)o1 (library stock concentration (final ~1000-fold dilution): 10 mM),NF-kB SEAP reporter activity,[2]; agonist: LPS (TLR4) 0.1 ug/mL,1.16
same,NF-kB SEAP reporter activity,[2]; [8],1.35
same,NF-kB SEAP reporter activity,[2]; [9],1.21
same,NF-kB SEAP reporter activity,[2]; [10],1.4
Nc1ccc2ncnc(NCCc3ccc(Oc4ccccc4)cc3)c2c1 (library stock concentration (final ~1000-fold dilution): 10 mM),NF-kB SEAP reporter activity,[2]; agonist: LPS (TLR4) 0.1 ug/mL,1.57 and 1.15
same,NF-kB SEAP reporter activity,[2]; [9],0.752 and 0.456
same,NF-kB SEAP reporter activity,[2]; [10],1.02 and 0.73
N#Cc1ccc2ncnc(NCCc3ccccc3)c2c1 (library stock concentration (final ~1000-fold dilution): 10 mM),NF-kB SEAP reporter activity,[2]; agonist: LPS (TLR4) 0.1 ug/mL,2.76
same,NF-kB SEAP reporter activity,[2]; [8],1.15
same,NF-kB SEAP reporter activity,[2]; [9],1.51
same,NF-kB SEAP reporter activity,[2]; [10],1.76
Cc1ccc(CNc2ncnc3ccc(-c4ccc(CO)o4)cc23)o1,NF-kB SEAP reporter activity,[1]; [6],1.07
same,NF-kB SEAP reporter activity,[1]; [7],1.24
N#Cc1ccc2ncnc(NCCc3ccccc3)c2c1,NF-kB SEAP reporter activity,[1]; [6],0.984
same,NF-kB SEAP reporter activity,[1]; [7],1.59
Nc1ccc2ncnc(NCCc3ccc(Oc4ccccc4)cc3)c2c1,NF-kB SEAP reporter activity,[1]; [6],1.46
O=C(Nc1ccc(Cl)cc1)c1cc2ccccc2cc1OP(=O)(O)O (library stock concentration (final ~1000-fold dilution): 10 mM),NF-kB SEAP reporter activity,[2]; agonist: LPS (TLR4) 0.1 ug/mL,1.08
same,NF-kB SEAP reporter activity,[2]; [8],0.965
same,NF-kB SEAP reporter activity,[2]; [9],0.931
same,NF-kB SEAP reporter activity,[2]; [10],0.763
O=C(Nc1ccc(Cl)cc1)c1cc2ccccc2cc1OP(=O)(O)O,NF-kB SEAP reporter activity,[1]; [6],0.877
same,NF-kB SEAP reporter activity,[1]; [7],1.04
N=C(N)NCCCC1NC(=O)C(CCCCN)NC(=O)C(Cc2ccccc2)NC(=O)C(CC(=O)O)NC(=O)CNC1=O.O=C(O)C(F)(F)F (stereo not drawn) (library stock concentration (final ~1000-fold dilution): 10 mM),NF-kB SEAP reporter activity,[2]; agonist: LPS (TLR4) 0.1 ug/mL,1.07
same,NF-kB SEAP reporter activity,[2]; [8],0.955
same,NF-kB SEAP reporter activity,[2]; [9],1.13
same,NF-kB SEAP reporter activity,[2]; [10],0.988
N=C(N)NCCCC1NC(=O)C(CCCCN)NC(=O)C(Cc2ccccc2)NC(=O)C(CC(=O)O)NC(=O)CNC1=O.O=C(O)C(F)(F)F (stereo not drawn),NF-kB SEAP reporter activity,[1]; [6],0.934
same,NF-kB SEAP reporter activity,[1]; [7],1.07
COc1ncc(-c2cc(-c3ncc(CN4CC(C)OC(C)C4)o3)c3cn[nH]c3c2)cc1NS(C)(=O)=O (stereo not drawn) (library stock concentration (final ~1000-fold dilution): 10 mM),NF-kB SEAP reporter activity,[3]; agonist: LPS (TLR4) 0.1 ug/mL,5.18
same,NF-kB SEAP reporter activity,[3]; [8],0.639
same,NF-kB SEAP reporter activity,[3]; [9],1.01
same,NF-kB SEAP reporter activity,[3]; [10],1.39
COc1ncc(-c2cc(-c3ncc(CN4CC(C)OC(C)C4)o3)c3cn[nH]c3c2)cc1NS(C)(=O)=O (stereo not drawn),NF-kB SEAP reporter activity,[1]; [4],0.604
same,NF-kB SEAP reporter activity,[1]; [5],2.18
Cc1ccc(NCCN(C)CCNc2ccnc3cc(Cl)ccc23)c2c(=O)c3ccccc3sc12 (library stock concentration (final ~1000-fold dilution): 2 mM),NF-kB SEAP reporter activity,[2]; agonist: LPS (TLR4) 0.1 ug/mL,1.45
same,NF-kB SEAP reporter activity,[2]; [8],1.04
same,NF-kB SEAP reporter activity,[2]; [9],0.845
same,NF-kB SEAP reporter activity,[2]; [10],1.06
CN(CCNCc1cn(Cc2ccc(Cl)cc2)nn1)CCNc1ccnc2cc(Cl)ccc12.O=C(O)C(F)(F)F (library stock concentration (final ~1000-fold dilution): 10 mM),NF-kB SEAP reporter activity,[3]; agonist: LPS (TLR4) 0.1 ug/mL,2.67
same,NF-kB SEAP reporter activity,[3]; [8],0.269
same,NF-kB SEAP reporter activity,[3]; [9],1.18
same,NF-kB SEAP reporter activity,[3]; [10],1.87
CCN(CCO)CCCC(C)Nc1ccnc2cc(Cl)ccc12.O=S(=O)(O)O (stereo not drawn) (library stock concentration (final ~1000-fold dilution): 10 mM water),NF-kB SEAP reporter activity,[2]; agonist: LPS (TLR4) 0.1 ug/mL,1.41
same,NF-kB SEAP reporter activity,[2]; [8],0.252
same,NF-kB SEAP reporter activity,[2]; [9],0.864
same,NF-kB SEAP reporter activity,[2]; [10],0.763
CCN(CC)Cc1cc(Nc2ccnc3cc(Cl)ccc23)ccc1O.Cl.Cl.O.O,NF-kB SEAP reporter activity,[1]; [6],0.244
same,NF-kB SEAP reporter activity,[1]; [7],0.82
Cc1ccc(NCCN(C)CCNc2ccnc3cc(Cl)ccc23)c2c(=O)c3ccccc3sc12,NF-kB SEAP reporter activity,"[1]; library stock concentration (final ~1000-fold dilution): 2 mM, cytotoxicity flag (confluency mask): not cytotoxic, agonist: Imiquimod (TLR7) […]",0.907
same,NF-kB SEAP reporter activity,"[1]; library stock concentration (final ~1000-fold dilution): 2 mM, cytotoxicity flag (confluency mask): not cytotoxic, agonist: MPLA (TLR4) […]",1.05
CN(CCNc1ccnc2cc(Cl)ccc12)CCNc1ccnc2cc(Cl)ccc12.Cl.Cl.Cl,NF-kB SEAP reporter activity,[1]; [4],0.958
same,NF-kB SEAP reporter activity,[1]; [5],2.39
CCN(CC)Cc1cc(Nc2ccnc3cc(Cl)ccc23)ccc1O.Cl.Cl.O.O (library stock concentration (final ~1000-fold dilution): 10 mM),NF-kB SEAP reporter activity,[2]; agonist: LPS (TLR4) 0.1 ug/mL,0.419
same,NF-kB SEAP reporter activity,[2]; [8],0.184
same,NF-kB SEAP reporter activity,[2]; [9],0.719
same,NF-kB SEAP reporter activity,[2]; [10],0.633
CN(CCNCc1cn(Cc2ccc(Cl)cc2)nn1)CCNc1ccnc2cc(Cl)ccc12.O=C(O)C(F)(F)F,NF-kB SEAP reporter activity,[1]; [4],1.52
same,NF-kB SEAP reporter activity,[1]; [5],2.19
CN(CCNc1ccnc2cc(Cl)ccc12)CCNc1ccnc2cc(Cl)ccc12.Cl.Cl.Cl (library stock concentration (final ~1000-fold dilution): 10 mM),NF-kB SEAP reporter activity,[3]; agonist: LPS (TLR4) 0.1 ug/mL,4.28
same,NF-kB SEAP reporter activity,[3]; [8],0.547
same,NF-kB SEAP reporter activity,[3]; [9],1.63
same,NF-kB SEAP reporter activity,[3]; [10],2.17
CCN(CCO)CCCC(C)Nc1ccnc2cc(Cl)ccc12.O=S(=O)(O)O (stereo not drawn),NF-kB SEAP reporter activity,"[1]; library stock concentration (final ~1000-fold dilution): 10 mM water, cytotoxicity flag (confluency mask): not cytotoxic, agonist: Imiquimod (TLR7) […]",0.389
same,NF-kB SEAP reporter activity,"[1]; library stock concentration (final ~1000-fold dilution): 10 mM water, cytotoxicity flag (confluency mask): not cytotoxic, agonist: MPLA (TLR4) […]",1.3
